# Screens deposited in PubChem BioAssay by several laboratories.
# NLRP3 yeast inh – blocks the NALP3 inflammasome reconstituted in yeast; Yeast reconstituted NLRP3/ASC/caspase-1, beta-gal luminescence, 24 h; inhibition, % at 10 µM; 0.39% of 330,000 active;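 active = inhibition of 50% or more; inactive = inhibition below 50%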
# TIM10 inh – growth inhibitors of TIM10 yeast strain | S. cerevisiae TIM10 strain growth, BacTiter-Glo luminescence, 24 h | inhibition, % at 10 µM | 1.4% of 330,000 active | AID 463195;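 active = inhibition of 40% or more at the single tested concentration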;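 note: wild-type TIM10 isogenic control strain grown at permissive 25 °C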
# NALP1 yeast inh – blocks the NALP1 inflammasome reconstituted in yeast; S. cerevisiae NALP1/ASC/caspase-1 growth, X-gal OD620, 72 h; inhibition, % at 10 µM; 0.61% of 280,000 active; in the data active = inhibition mostly above about 24%, no sharp cut-off; inactive = mostly below about 32%
# tim10-1 inh – inhibits growth of tim10-1 mutant yeast. 2.2% of 330,000 active. S. cerevisiae tim10-1 ts strain growth, BacTiter-Glo, 24 h. inhibition, % at 20 µM;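 active = inhibition of at least 40%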;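 note: mutant grown at 25 °C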
# V-ATPase pHluor – alters yeast V-ATPase proton transport | response, % at 10 µM | 0.37% of 350,000 active | S. cerevisiae, pHLuorin cytosolic pH fluorescence | AID 504577; in the data active = response mostly above about 7.3%, no sharp cut-off; inactive = mostly below about 5.4%; note: actives read high
# tim23-1 inh – growth inhibitors of tim23-1 mutant yeast. 1.3% of 330,000 active. S. cerevisiae tim23-1 growth, BacTiter-Glo luminescence, 24 h. inhibition, % at 20 µM;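 active = growth inhibition of the mutant yeast at or above 50%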;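 note: temperature-sensitive mutant grown at 25 °C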
# tim10-1 confirm – confirmation of tim10-1 mutant yeast growth inhibitors; shares compounds with tim10-1 inh; S. cerevisiae tim10-1 ts strain growth, BacTiter-Glo, 24 h; inhibition, % at 20 µM; 56% of 7,400 active; AID 463213;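 active = inhibition of yeast growth at or above a set limit in either of two repeat tests at 20 µM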;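 note: tim10-1 mutant grown at permissive 25 °C to find synthetic lethal compounds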
# tim10 confirm – confirmation of TIM10 yeast growth inhibitors | shares compounds with TIM10 inh | 63% of 4,600 active | inhibition, % at 10 µM | S. cerevisiae tim10 strain growth, BacTiter-Glo luminescence, 24 h;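 active = inhibition of yeast growth at or above a set limit in either of two replicates at 10 µM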; note: this counterscreen used the strain with wild-type TIM10
# tim23-1 confirm – confirmation of tim23-1 mutant yeast growth inhibitors | shares compounds with tim23-1 inh | S. cerevisiae tim23-1 growth, BacTiter-Glo luminescence, 24 h | inhibition, % at 20 µM | 83% of 4,400 active;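 active = inhibition above about 39% in either of two replicate wells at 20 µM, limit read from the data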;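 note: temperature-sensitive tim23-1 mutant grown at 25 °C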
# Numbers stand for hits; 0 = inactive; - = no result given. Most compounds without a hit are left out; they make up all but 4.2% or so of the library.
SMILES,NLRP3 yeast inh,TIM10 inh,NALP1 yeast inh,tim10-1 inh,V-ATPase pHluor,tim23-1 inh,tim10-1 confirm,tim23-1 confirm,others
COc1ccc(/C=N/NC(=O)c2cc3cc(OC)c(OC)cc3[nH]2)cc1,0,0,0,0,0,0,-,-,
CCOC(=O)/C=C1\SCC(=O)N1CC(=O)NC1CCCCC1,0,0,0,0,0,0,-,-,
CCn1c(SCC(=O)N=Nc2c(O)[nH]c3ccccc23)nc2ccccc21,0,0,0,0,0,0,-,-,
COc1ccccc1OCC(=O)Nc1ccncc1,0,0,0,0,0,0,-,-,
CC(C)(C)c1cc(OC(=O)c2ccccc2F)ccc1O,0,48,0,45,0,0,0,-,tim10 confirm=43
CC(O)(CS(=O)(=O)Cc1ccc(Cl)cc1)C(=O)Nc1cccc(C(F)(F)F)c1 (configuration not stated),0,0,0,0,0,0,-,-,
COc1ccc(OC)c(-c2cc(C3CCN(C(=O)OC(C)(C)C)CC3)[nH]n2)c1,0,0,0,0,0,0,0,-,
COc1ccc(/C=C2\CCc3ccccc3C2=O)cc1O,0,45.1,0,53.8,0,64.8,41.4,58.8,tim10 confirm=42.3
COCCCn1cnnc1SCc1nc2sc(C(C)=O)c(C)c2c(=O)[nH]1,0,0,-,0,0,0,-,-,
O=C1CN(C(=O)COc2ccccc2)c2ccccc2N1,0,0,0,0,0,0,-,-,
O=C(NC(=S)Nc1ccccc1N1CCCCC1)c1ccco1,0,52,0,49,0,54,37,51,tim10 confirm=0
O=C(COC(=O)c1cc([N+](=O)[O-])ccc1N1CCOCC1)NCc1ccccc1,-,-,-,-,0,-,-,-,
Cc1noc2ncnc(Sc3ccc(Cl)cc3)c12,0,0,0,50.7,0,58.3,56.8,49.5,
O=C(c1ccccc1[N+](=O)[O-])n1cnc2ccccc21,0,0,0,0,0,0,-,-,
Cc1ccc(C)c(OCCC(=O)OCC(=O)N2c3ccccc3NC(=O)C2(C)C)c1,0,0,-,0,0,0,-,-,
CCc1noc(C)c1C(=O)NNC(=O)c1cc(OC)c(OC)c(OC)c1,0,0,-,0,0,0,-,-,
Cc1csc(NC(=O)CSc2ccc3nnc(-c4ccncc4)n3n2)n1,0,0,0,0,0,0,-,-,
Cc1cc(C)n(S(=O)(=O)/C=C/c2ccccc2)n1,0,44,-,50,0,0,42,-,tim10 confirm=42
COc1ccc2c(c1)-c1nc(/N=C/c3ccc(O)cc3)sc1CC2,-,-,0,-,0,-,-,-,
CCc1ccccc1NC(=O)N1CCCC(CCC(=O)N(C)CCc2ccccn2)C1 (configuration not stated),0,0,0,0,0,0,-,-,
CCN(CC)C(=O)C(C)N(C#N)c1nc(C)cc(C)n1 (configuration not stated),0,0,0,0,0,0,-,-,
O=C(Nc1ccccc1C(=O)NCc1ccccc1)c1ccccc1,0,45.6,0,47.3,0,0,42.0,-,tim10 confirm=0
N/C(=N\OC(=O)c1ccc([N+](=O)[O-])cc1Cl)c1ccccn1,0,42,0,53,0,59,45,65,tim10 confirm=52
COC(=O)C[C@H](NC(=O)Cn1cnc(C(=O)Nc2ccc(C)c(C)c2)n1)C(=O)OC,-,0,-,0,0,0,-,-,
Clc1ncnc2scc(-c3ccc(Br)cc3)c12,0,0,0,0,0,50,0,52,
SMILES,NLRP3 yeast inh,TIM10 inh,NALP1 yeast inh,tim10-1 inh,V-ATPase pHluor,tim23-1 inh,tim10-1 confirm,tim23-1 confirm,others
O=Cc1ccc(O)c2ncccc12,0,54,82,44,0,71,0,72,tim10 confirm=75
CC(C)C[C@H](N)c1nnc(SCc2ccc(Cl)cc2)o1,0,0,0,0,0,0,-,-,
Fc1ccc(COc2ccccc2C(=S)N2CCCC2)cc1,0,0,0,0,0,0,-,-,
CCc1ccccc1Oc1coc2cc(O)ccc2c1=O,0,0,0,0,0,0,-,-,
Oc1c(Cl)cc(Cl)cc1C=Nc1ccc2c(c1)OCCO2,0,47,0,46,0,77,0,81,tim10 confirm=32
Cc1occc1C(=O)O/N=C(\N)c1ccc(Cl)cc1,0,47.2,-,65.6,0,82.3,0,76.5,tim10 confirm=38.4
